Experimental data taken from PubChem BioAssay (Tox21).
“And” between values parts separate entries of the source, which are not always exact repeats. Equal values may be shown once. Records with an inconclusive call do not appear. The source made the active and inactive calls. Unless noted, calls come from the whole dose curve; as a rule, active = well fitted curve in the direction sought with a large enough effect in the repeat runs; inconclusive = weak or mixed curves; inactive = no such curve, though single readings can be large; an effect the other way counts as inactive or inconclusive.

Tests used:
[1] = qHTS assay for small molecules that induce genotoxicity in human embryonic kidney cells expressing luciferase-tagged ATAD5 (AID 651632); note: nearly all actives have a fitted effect of over 15% in size
Summary of the method: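 Quantitative HTS in HEK293T expressing luciferase-tagged ATAD5, whose levels rise upon DNA damage. Exposure ran 16 hr at 37C and 5% CO2, with luminescence read 30 min after Amplite addition at room temperature.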

[2] = qHTS assay for small molecule agonists of the p53 signaling pathway - cell viability (AID 651633; calls by dose curve; note: nearly all actives have a fitted effect of over 30% in size; note: potency is the fitted concentration of half-maximal effect)
Summary of the method: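 Viability counter-read: CellTiter-Glo luminescence (30 min, room temperature) in the same p53RE-bla plates. These plates had been exposed to compounds for 16 h at 37 C.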

[3] = qHTS assay for small molecules that induce genotoxicity in human embryonic kidney cells expressing luciferase-tagged ATAD5 - cell viability (AID 651634; calls by dose curve; note: nearly all actives have a fitted effect of over 25% in size; note: potency is the fitted concentration of half-maximal effect)
Summary of the method: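 After 15.5 hr incubation with compound at 37C, 5% CO2, HEK293T ATAD5-luciferase cells received CellTiter-Fluor reagent; fluorescence intensity was quantified following 30 min at 37C.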

[4] = qHTS assay for small molecule disruptors of the mitochondrial membrane potential - cell viability (AID 720634; calls by dose curve;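 note: human HepG2 liver cancer cells; series mostly up to about 83 µM; nearly all actives have a fitted effect of over 20% in size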)
Summary of the method: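 ATP-based luminescent viability readout (CellTiter-Glo, 30 min, room temperature) in HepG2 cells multiplexed with the m-MPI membrane potential dye; compound exposure lasted 1 hr at 37 C.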

[5] = qHTS assay for small molecule disruptors of the mitochondrial membrane potential (AID 720635); note: potency is the fitted concentration of half-maximal effect
Summary of the method: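 Mitochondrial membrane potential tracked with Mito-MPS dye, red aggregates (ex 540/em 590 nm) against green monomers (ex 490/em 535 nm). Compound treatment 1 hr at 37C, dye 30 min in HepG2.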

[6] = qHTS assay to test for compound auto fluorescence at 590 nm (red) in HepG2 cells (AID 720674)
Summary of the method: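 1 hr compound incubation on HepG2 cells, 37 C, 5% CO2; plate read ex 540 nm / em 590 nm; intensities reported as Rose Bengal sodium equivalents.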

[7] = qHTS assay to test for compound auto fluorescence at 535 nm (green) in HepG2 cells (AID 720675)
[8] = qHTS assay to test for compound auto fluorescence at 460 nm (blue) in HEK293 cells (AID 720678)
Summary of the method: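 Blue-channel (Ex/Em 405/460 nm) intensity measured in HEK293 cultures after overnight compound exposure at 37C; signal expressed relative to triamterene. Cells plated 2,000 per well in 10% dialyzed FBS medium and allowed 4-5 hr to attach.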

[9] = qHTS assay to test for compound auto fluorescence at 590 nm (red) in HEK293 cells (AID 720679)
Summary of the method: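 Red-channel autofluorescence (Ex/Em 540/590 nm; Rose Bengal sodium reference) was measured after overnight 37C, 5% CO2 exposure of attached HEK293 cells, 2,000 per well in medium with 10% dialyzed FBS.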

[10] = qHTS assay to test for compound auto fluorescence at 535 nm (green) in HEK293 cells (AID 720680)
[11] = qHTS assay to test for compound auto fluorescence at 460 nm (blue) in HEK293 cell free culture (AID 720681)
Summary of the method: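 Blue fluorescence (Ex 405/Em 460 nm, triamterene-equivalent) was read immediately after pin transfer of compound or DMSO into medium (DMEM, 10% FBS) without cells.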

[12] = qHTS assay to test for compound auto fluorescence at 535 nm (green) in HEK293 cell free culture (AID 720682)
Summary of the method: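 Cell-free medium (DMEM, 10% FBS) receives compound or DMSO by pintool. Plate read directly at Ex 485/Em 535 nm. Signal converted to fluorescein equivalency.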

[13] = qHTS assay to test for compound auto fluorescence at 590 nm (red) in HEK293 cell free culture (AID 720683)
Summary of the method: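 Red-channel autofluorescence of compounds in culture medium (DMEM, 10% FBS), no cells, measured at 540/590 nm. Rose Bengal sodium is the reference fluorophore for equivalence.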

[14] = qHTS assay to test for compound auto fluorescence at 590 nm (red) in HepG2 cell free culture (AID 720684)
Summary of the method: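 Cell-free; medium MEM + 10% FBS; compound or DMSO added by pintool; read Ex 540/Em 590 nm; Rose Bengal sodium as red reference fluorophore.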

[15] = qHTS assay to test for compound auto fluorescence at 460 nm (blue) in HepG2 cell free culture (AID 720685)
Summary of the method: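 Cell-free plates of MEM plus 10% FBS received 23 nL compound or DMSO vehicle; blue-channel (405/460 nm) intensity scored against triamterene as reference fluorophore.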

[16] = qHTS assay to test for compound auto fluorescence at 535 nm (green) in HepG2 cell free culture (AID 720686)
[17] = qHTS assay to test for compound auto fluorescence at 460 nm (blue) in HepG2 cells (AID 720687)
Summary of the method: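 Blue-channel autofluorescence (Ex/Em 405/460 nm, triamterene-equivalent) was measured after 1 hr compound exposure at 37 C, 5% CO2. Cells were HepG2, plated overnight at 37 C in MEM plus 10% FBS.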

[18] = target: Glucocorticoid receptor (Homo sapiens) (UniProt P04150); test: qHTS assay to identify small molecule agonists of the glucocorticoid receptor (GR) signaling pathway (AID 720691; active = well fitted activation curve with a large enough effect in the signal ratio in the repeat runs, not every such curve was filed as active; the % refers to the signal ratio)
Summary of the method: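 Cells: GR-bla HeLa, endogenous GR with stably integrated GRE-beta-lactamase reporter. Treatment 18 h, 37 C, compounds delivered in DMSO. Detection via LiveBLAzer B/G FRET substrate, 2 h RT, fluorescence intensity.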

[19] = target: Glucocorticoid receptor (Homo sapiens) (UniProt P04150); test: qHTS assay to identify small molecule antagonists of the glucocorticoid receptor (GR) signaling pathway (AID 720692; active = well fitted inhibition curve with a large enough effect in the signal ratio in the repeat runs, not every such curve was filed as active; the % refers to the signal ratio; note: potency is the fitted concentration of half-maximal effect)
Summary of the method: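 Quantitative HTS in antagonist format: HeLa cells expressing endogenous GR and a stably integrated GRE-bla reporter, stimulated with 5 nM dexamethasone (final) alongside test compounds for 18 h.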

Measured: Potency

Chain of Glucocorticoid receptor (Homo sapiens) (P04150 whole entry, looked up): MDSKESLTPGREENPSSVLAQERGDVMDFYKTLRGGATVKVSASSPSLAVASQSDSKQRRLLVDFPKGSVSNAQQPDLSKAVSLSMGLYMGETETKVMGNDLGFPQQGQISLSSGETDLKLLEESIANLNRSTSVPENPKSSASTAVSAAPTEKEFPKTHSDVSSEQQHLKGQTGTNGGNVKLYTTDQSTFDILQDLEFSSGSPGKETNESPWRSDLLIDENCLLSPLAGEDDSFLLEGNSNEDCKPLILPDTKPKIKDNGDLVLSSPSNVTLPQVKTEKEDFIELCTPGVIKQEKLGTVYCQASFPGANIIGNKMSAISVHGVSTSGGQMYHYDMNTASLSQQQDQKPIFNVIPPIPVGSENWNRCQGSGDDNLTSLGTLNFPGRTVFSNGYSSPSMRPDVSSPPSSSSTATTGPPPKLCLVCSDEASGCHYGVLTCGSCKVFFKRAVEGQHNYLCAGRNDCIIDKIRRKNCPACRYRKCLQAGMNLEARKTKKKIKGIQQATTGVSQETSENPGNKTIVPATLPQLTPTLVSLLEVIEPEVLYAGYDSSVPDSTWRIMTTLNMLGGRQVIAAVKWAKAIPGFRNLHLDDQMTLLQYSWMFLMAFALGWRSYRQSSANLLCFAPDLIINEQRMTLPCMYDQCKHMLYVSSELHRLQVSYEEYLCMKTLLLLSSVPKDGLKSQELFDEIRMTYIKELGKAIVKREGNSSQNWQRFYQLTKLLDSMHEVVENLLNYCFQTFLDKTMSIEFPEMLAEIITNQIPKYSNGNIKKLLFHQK

CC(C)Cc1ccc(C(C)C(=O)O)cc1 (stereo unspecified)
inactive: all assays above

O=C1OC(c2ccc(O)cc2)(c2ccc(O)cc2)c2ccccc21
active: [5] 21.1 µM and 48.2 µM and 68.6 µM
not listed: [1] | [18] | [19]
inactive: all other assays above

C#C[C@]1(O)CC[C@H]2[C@@H]3CCc4cc(O)ccc4[C@H]3CC[C@@]21C
active: [3] 15.2 µM | [5] 13.3 µM and 13.6 µM and 17.2 µM | [19] 1.54 µM
not listed: [18]
inactive: all other assays above

CC(C)CC(C)CC(O)CC(C)C (stereo unspecified)
not listed: [14] | [18] | [19]
inactive: all other assays above

Cc1cnc(NC(=O)C2=C(O)c3ccccc3S(=O)(=O)N2C)s1
not listed: [3] | [5]
inactive: all other assays above

CCN1CCCC1=O
not listed: [14]
inactive: all other assays above

CCCCCCCCCCCCCCCCCC(=O)OCC(O)CO (stereo unspecified)
inactive: all assays above

CCCCOCCOCCOC(C)=O
inactive: all assays above

COC(=O)c1ccc(C=O)cc1
inactive: all assays above

CC(C)(C)CC(C)(C)c1ccc(O)c(-n2nc3ccccc3n2)c1
active: [2] 49.2 µM and 48.6 µM | [5] 10.6 µM and 24.7 µM and 30.6 µM
not listed: [14]
inactive: all other assays above

COC(=O)c1ccc(O)cc1
not listed: [4] | [5] | [14]
inactive: all other assays above

COc1ccc(C(=O)c2ccccc2)c(O)c1
not listed: [14]
inactive: all other assays above

NC(N)=NC(N)=NCCc1ccccc1
not listed: [14]
inactive: all other assays above

CCCCCCCC(=O)OCC(O)CO (stereo unspecified)
inactive: all assays above

COc1cc(O)c(C(=O)c2ccccc2)cc1S(=O)(=O)O
not listed: [1] | [18] | [19]
inactive: all other assays above
